# Where a name gives a salt, the structure may show the parent alone.
# What was measured:
# Settings in all cases: 10 µM; exposure time 6 h
# [1] = test system: Danio rerio larvae (5 dpf); assay: difference in excitability vs DMSO (percentage points); higher = more excitable than DMSO
# Procedure, shortened: (§1)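 Wild-type zebrafish larvae at 5 dpf were kept in 96-well plates and exposed for 6 h to 100 µL egg water holding library compound at a final concentration of 10 µM. From 3 h into exposure, the plates were held at 28.5 ℃ and photographed every 6 s through a 3-h programme of moving lines and 100 ms, 400Hz tones. Each behaviour was scored by Z-LaP Tracker, a DeepLabCut model, and averaged over 48 larvae per compound. Every value gives the compound mean minus the vehicle control mean, in percentage points.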
# [2] = test system: Danio rerio larvae (5 dpf); assay: difference in startle response vs DMSO (percentage points); higher = stronger startle than DMSO
# Procedure, shortened: as §1
# [3] = test system: Danio rerio larvae (5 dpf); assay: difference in activity during first hour vs DMSO (percentage points); higher = more activity than DMSO
# Procedure, shortened: as §1
# [4] = test system: Danio rerio larvae (5 dpf); assay: difference in habituation to acoustic stimuli vs DMSO (percentage points); higher = more habituation than DMSO
# Procedure, shortened: as §1
# [5] = test system: Danio rerio larvae (5 dpf); assay: difference in combined optomotor response to red, green and blue moving lines vs DMSO (percentage points); higher = stronger optomotor response than DMSO
# Procedure, shortened: as §1
Structure (SMILES),difference in excitability [1],difference in startle response [2],difference in activity during first hour [3],difference in habituation to acoustic stimuli [4],difference [5]
Nc1ncn([C@@H]2O[C@H](CO)[C@@H](O)[C@H]2O)c(=O)n1 [5-Azacytidine],6.01,-4.41,-3.91,-4.6,0.0811
Cc1ccc(Sc2ccccc2N2CCNCC2)c(C)c1 [Vortioxetine (hydrobromide)],-0.102,7.18,-8.07,-14.1,-11.4
COc1cc(Nc2ncc(F)c(Nc3ccc4c(n3)N(COP(=O)(O)O)C(=O)C(C)(C)O4)n2)cc(OC)c1OC [R788 (sodium salt)],4.23,4.11,7.65,-1.65,2.43
c1ccc2c(CC3=NCCN3)cccc2c1 [Naphazoline (hydrochloride)],10.4,-5.95,0.867,-2.18,-3.73
CC(=O)OCC(=O)[C@@]1(O)CC[C@H]2[C@@H]3CCC4=CC(=O)CC[C@]4(C)[C@H]3C(=O)C[C@@]21C [Cortisone Acetate],2.07,-1.29,1.26,3.11,-0.38
CN1C(C(=O)Nc2ccccn2)=C(O)c2ccccc2S1(=O)=O [Piroxicam],12.1,0.219,4.07,-1.73,-0.889
CNCc1ccc(-c2[nH]c3cc(F)cc4c3c2CCNC4=O)cc1 [Rucaparib],15.9,5.43,-11,15.7,11
CCCCc1oc2ccc(NS(C)(=O)=O)cc2c1C(=O)c1ccc(OCCCN(CCCC)CCCC)cc1 [Dronedarone (hydrochloride)],7.9,-9.8,11.1,-12.7,-11.9
COc1cc2c(cc1Cc1cccc(Cl)c1F)c(=O)c(C(=O)O)cn2[C@H](CO)C(C)C [Elvitegravir],4.89,-9.84,6.05,0.943,-4.56
C[C@H](CS)C(=O)N1CCC[C@H]1C(=O)O [Captopril],1.66,-4.09,-5.55,-3.07,1.64
CC(C(=O)O)c1ccc(-c2ccccc2)c(F)c1 (racemic) [(±)-Flurbiprofen],17.6,-8.24,15,-6.69,-3.74
CCCCC[C@](C)(O)/C=C/[C@@H]1[C@@H](C/C=C\CCCC(=O)O)[C@@H](O)C[C@H]1O [15(S)-15-methyl Prostaglandin F2α],1.12,0.545,22.8,1.43,5.47
OCCOCCN1CCN(C2=Nc3ccccc3Sc3ccccc32)CC1 [Quetiapine (hemifumarate)],-1.54,-3.79,16.8,-4.99,10.6
O=C(O)c1cc(/N=N/c2ccc(O)c(C(=O)O)c2)ccc1O [Olsalazine (sodium salt)],-2.93,2.86,0.738,-4.79,-8.04
CCCCNc1cc(C(=O)O)cc(S(N)(=O)=O)c1Oc1ccccc1 [Bumetanide],5.57,-2.75,5.52,-3.24,3.54
CN1CCN(CCCN2c3ccccc3Sc3ccc(C(F)(F)F)cc32)CC1 [Trifluoperazine (hydrochloride)],11.8,-1.73,23.8,-10.9,-0.14
CCCc1nn(C)c2c(=O)[nH]c(-c3cc(S(=O)(=O)N4CCN(C)CC4)ccc3OCC)nc12 [Sildenafil Citrate],4.08,-0.935,-7.02,-0.835,5.26
Cc1ccc(-c2cc(C(F)(F)F)nn2-c2ccc(S(N)(=O)=O)cc2)cc1 [Celecoxib],6.16,-9.06,2.67,-10.4,-6.28
Cc1cccc(Nc2ccncc2S(=O)(=O)NC(=O)NC(C)C)c1 [Torasemide],6.87,-10.7,6.15,-5.49,-5.29
CC(=O)OCC(=O)[C@@]12N=C(C)O[C@@H]1C[C@H]1[C@@H]3CCC4=CC(=O)C=C[C@]4(C)[C@H]3[C@@H](O)C[C@@]12C [Deflazacort],13.1,3.69,-3.59,-1.6,13.9
N[C@@H](Cc1cc(I)c(Oc2cc(I)c(O)c(I)c2)c(I)c1)C(=O)O [L-Thyroxine],12.1,-4.02,7.61,-1.15,1.95
Cc1ccc(NC(=O)c2ccc(CN3CCN(C)CC3)cc2)cc1Nc1nccc(-c2cccnc2)n1 [Imatinib (mesylate)],13.1,1.01,-9.06,5.17,-1.23
